The nature of assay [1]: antimalarial activity against Dd2 strain (AID 2302;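 active = growth inhibition above 50% at the single 2 µM test dose, taken to imply half-maximal potency below 2 µM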;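 note: 0% = DMSO untreated growth and 100% = chloroquine plus artemisinin killed control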). The following applies: P. falciparum Dd2 in RBCs, LDH growth readout, 72 h; at 2 µM; stronger effect = higher value.
The nature of assay [2]: human hepatoma cell viability loss – ATP luminescence, cytotoxicity control for P. falciparum antimalarial project, primary screen (AID 2303;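 active = inhibition above 50%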;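 note: 0% = DMSO wells and 100% = digitonin-killed cells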). The following applies: HepG2 viability, 24-48 h, at 10 µM, stronger effect = higher value.
Assay [3] addresses L-lactate dehydrogenase (Plasmodium falciparum (isolate CDC / Honduras)) (UniProt Q27743). As to the kind of experiment: PfLDH activity inhibition – cell lysate, 3D7 strain, counter-screen for P. falciparum growth inhibition project (AID 2304).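 Note: 0% = vehicle and 100% = reference inhibitor.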 The following applies: P. falciparum 3D7 crude extract, LDH APAD/NBT absorbance; at 2 µM; stronger effect = higher value. (In general: A counterscreen serves to expose hits that act by an unwanted route or on another target.)

Assay [4] can be described thus: inhibition of 3D7 malaria parasite growth – strain 3D7 (AID 2306).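 Note: 0% = DMSO wells and 100% = chloroquine plus artemisinin control wells.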 The following applies: P. falciparum 3D7 erythrocytic growth, LDH absorbance, 72 h; at 2 µM; stronger effect = higher value.
The target in assay [5] is Calcium-dependent protein kinase 1 (Plasmodium falciparum (isolate 3D7)) (UniProt P62344). As to the kind of experiment: PfCDPK1 kinase inhibitors, biochemical, TCAMS library (AID 1159585; cut-off not given, nearly all actives have IC50 up to about 0.98 µM;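 note: inhibitors leave more ATP so luminescence rises with inhibition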). As to conditions: recombinant PfCDPK1, Kinase-Glo ATP depletion luminescence.
Assay [6] deals with Plasmodium falciparum protein kinase 6 (PK6, PF3D7_1337100) (UniProt Q8IDW1). As to the kind of experiment: PfPK6 kinase inhibitors, biochemical, TCAMS library (AID 1159586). As to conditions: recombinant PfPK6, Kinase-Glo ATP depletion luminescence.
The target of assay [7] is Protein kinase 7 (PK7), Plasmodium falciparum 3D7 (PF3D7_0213400) (UniProt Q7YTF7). The assay is described as follows: inhibition of Plasmodium PK7 catalytic activity – biochemical, TCAMS antimalarial set, Kinase-Glo luminescence (AID 1159587). The following applies: recombinant PfPK7, Kinase-Glo ATP depletion luminescence.
Assay [8] deals with Calcium-dependent protein kinase 4 (Plasmodium falciparum (isolate 3D7)) (UniProt Q8IBS5). As to the kind of experiment: PfCDPK4 kinase inhibitors, biochemical, TCAMS library (AID 1159588; cut-off not given, nearly all actives have IC50 up to about 0.91 µM). The following applies: recombinant PfCDPK4, Kinase-Glo ATP depletion luminescence. In general terms: Kinase-Glo reads ATP consumption through a luciferase reaction.

A number with no mark means an inactive call. For some of these results: Results with a measured potency or affinity are listed apart. Activity calls are given as the source filed them. Unless noted, the rule behind the calls is not given here.

Chain of Calcium-dependent protein kinase 1 (Plasmodium falciparum (isolate 3D7)) (P62344 whole entry, looked up): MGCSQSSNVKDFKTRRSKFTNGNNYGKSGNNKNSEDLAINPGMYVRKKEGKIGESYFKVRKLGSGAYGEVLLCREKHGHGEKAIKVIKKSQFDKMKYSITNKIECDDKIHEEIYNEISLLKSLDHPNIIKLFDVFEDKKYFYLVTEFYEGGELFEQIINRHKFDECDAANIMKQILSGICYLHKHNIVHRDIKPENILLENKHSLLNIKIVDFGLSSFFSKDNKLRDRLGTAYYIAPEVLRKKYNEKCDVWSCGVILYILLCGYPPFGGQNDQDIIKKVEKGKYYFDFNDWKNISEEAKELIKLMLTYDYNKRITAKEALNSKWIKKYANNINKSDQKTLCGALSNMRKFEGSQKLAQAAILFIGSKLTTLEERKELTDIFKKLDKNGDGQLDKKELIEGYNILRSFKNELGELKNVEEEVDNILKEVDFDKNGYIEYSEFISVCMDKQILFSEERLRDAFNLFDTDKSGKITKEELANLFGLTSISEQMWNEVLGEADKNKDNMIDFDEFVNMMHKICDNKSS
Chain of Plasmodium falciparum protein kinase 6 (PK6, PF3D7_1337100) (Q8IDW1 1-305): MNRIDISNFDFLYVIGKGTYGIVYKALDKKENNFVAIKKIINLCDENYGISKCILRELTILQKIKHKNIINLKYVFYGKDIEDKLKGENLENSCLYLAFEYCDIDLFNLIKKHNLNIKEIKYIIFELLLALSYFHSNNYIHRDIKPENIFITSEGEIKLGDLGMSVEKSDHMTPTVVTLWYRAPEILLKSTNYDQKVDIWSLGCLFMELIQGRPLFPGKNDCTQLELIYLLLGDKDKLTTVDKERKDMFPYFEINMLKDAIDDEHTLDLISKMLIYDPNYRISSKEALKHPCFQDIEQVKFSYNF
Chain of Protein kinase 7 (PK7), Plasmodium falciparum 3D7 (PF3D7_0213400) (Q7YTF7 1-343): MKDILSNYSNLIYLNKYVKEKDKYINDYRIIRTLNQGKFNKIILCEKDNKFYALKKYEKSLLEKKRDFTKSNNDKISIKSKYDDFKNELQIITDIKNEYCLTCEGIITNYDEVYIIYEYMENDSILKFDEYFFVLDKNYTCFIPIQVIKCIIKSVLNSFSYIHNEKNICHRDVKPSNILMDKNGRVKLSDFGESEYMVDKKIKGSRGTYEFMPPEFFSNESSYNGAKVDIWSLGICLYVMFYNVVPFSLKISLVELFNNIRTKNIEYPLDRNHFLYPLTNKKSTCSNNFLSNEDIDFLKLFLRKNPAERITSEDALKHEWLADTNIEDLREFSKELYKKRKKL
Chain of L-lactate dehydrogenase (Plasmodium falciparum (isolate CDC / Honduras)) (Q27743 whole entry, looked up): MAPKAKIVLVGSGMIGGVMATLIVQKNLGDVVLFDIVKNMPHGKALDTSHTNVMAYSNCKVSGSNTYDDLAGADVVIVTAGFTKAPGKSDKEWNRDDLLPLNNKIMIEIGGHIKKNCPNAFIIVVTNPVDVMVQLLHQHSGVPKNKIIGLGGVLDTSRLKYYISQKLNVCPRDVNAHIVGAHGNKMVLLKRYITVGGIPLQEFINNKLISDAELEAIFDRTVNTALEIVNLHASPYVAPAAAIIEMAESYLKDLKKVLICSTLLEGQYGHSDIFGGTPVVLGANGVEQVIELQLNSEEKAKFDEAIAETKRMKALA
Chain of Calcium-dependent protein kinase 4 (Plasmodium falciparum (isolate 3D7)) (Q8IBS5 whole entry, looked up): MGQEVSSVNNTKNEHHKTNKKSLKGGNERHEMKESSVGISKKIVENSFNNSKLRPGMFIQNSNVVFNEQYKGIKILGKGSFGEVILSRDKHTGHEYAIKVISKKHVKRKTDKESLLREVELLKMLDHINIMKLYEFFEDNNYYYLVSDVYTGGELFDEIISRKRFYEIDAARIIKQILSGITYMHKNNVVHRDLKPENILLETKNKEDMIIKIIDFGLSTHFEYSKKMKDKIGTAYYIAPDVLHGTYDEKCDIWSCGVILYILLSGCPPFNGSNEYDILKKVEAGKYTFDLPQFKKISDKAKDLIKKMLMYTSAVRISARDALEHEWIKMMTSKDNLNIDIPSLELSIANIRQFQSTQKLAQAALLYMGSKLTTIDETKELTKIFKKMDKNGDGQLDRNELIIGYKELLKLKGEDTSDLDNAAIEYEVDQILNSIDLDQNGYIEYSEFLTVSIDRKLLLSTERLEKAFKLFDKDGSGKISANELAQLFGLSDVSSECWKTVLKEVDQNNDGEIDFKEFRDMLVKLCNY

One may read the inhibition as the change of the read-out against control, counted positive when it falls. Turning to `CC(C)N1CCC(N(Cc2ccc(-c3ccc(Cl)cc3)cc2)C(=O)Cn2c(CCc3cccc(F)c3F)nc(=O)c3ccccc32)CC1`, the growth inhibition in assay [1] is 70% (active); in assay [4], 86% (active). In addition, the inhibition was 61% (active) in assay [2] and 5% in assay [3]. Further, the result in assay [5], in assay [6], in assay [7] and in assay [8] was inactive.

On to `O=C(Nc1ccc(-c2cccc(-c3nc4ccc(C(F)(F)F)cc4[nH]3)c2)cc1)Nc1ccc(F)c(F)c1F`, for which the growth inhibition in assay [1] is 85% (active); in assay [4], 99% (active). The inhibition is 58% (active) in assay [2] and 1% in assay [3]. The outcome in assay [5], in assay [6], in assay [7] and in assay [8] was inactive.

`Cc1cc(N[C@@H](Cc2ccccc2)C(=O)Nc2ccccc2)nc(NCCc2cccs2)n1`: the growth inhibition is 72% (active) in assay [1] and 100% (active) in assay [4]. The inhibition in assay [2] and in assay [3] was -1% throughout. Moreover, the result in assay [5], in assay [6], in assay [7] and in assay [8] was inactive.

Regarding `O=c1cc(NCCCNCc2cccc3c2OC(F)(F)O3)[nH]c2ccccc12`, the growth inhibition is 15% in assay [1] and 88% (active) in assay [4]. Further, the inhibition in assay [2] was 4%; in assay [3], 7%. In addition, the outcome in assay [5], in assay [6], in assay [7] and in assay [8] was inactive.

`CN1CCN(Cc2ccc(-c3cccc(-c4nc5ccccc5[nH]4)c3)cc2)CC1`: the growth inhibition is 6% in assay [1] and 93% (active) in assay [4]. Besides, the inhibition was 21% in assay [2] and 3% in assay [3]. Besides, the outcome in assay [5], in assay [6], in assay [7] and in assay [8] was inactive.

On to `COc1cccc(C(=O)[C@H]2C[C@@H]2CN(C)CCC(O)c2ccc(Cl)c(Cl)c2)c1` (stereo not given in full), for which the growth inhibition in assay [1] is 95% (active); in assay [4] it was 99% (active). The results for the inhibition in assay [2] and in assay [3] were 17% and -2%, respectively. The outcome in assay [5], in assay [6], in assay [7] and in assay [8] was inactive.

In the case of `CCc1nonc1NC(=O)c1oc2c(C)c(C)ccc2c1C`, the values for the growth inhibition in assay [1] and in assay [4] were 64% (active) and 89% (active), respectively. Also, the results for the inhibition in assay [2] and in assay [3] were 1% and -3%, respectively. Moreover, the outcome in assay [5], in assay [6], in assay [7] and in assay [8] was inactive.

`Cc1ccc(OC2CCN(c3ccc(C(=O)NC4CC4)cn3)CC2)cc1`: the growth inhibition in assay [1] was 75% (active); in assay [4] it was 87% (active). For the same molecule, the inhibition in assay [2] is 11%; in assay [3], 4%. Besides, the outcome in assay [5], in assay [6], in assay [7] and in assay [8] was inactive.

As to `Cc1cccc2[nH]c(-c3ccc(-c4ccc(CNCCCN5CCCC5=O)cc4)cc3)nc12`, the growth inhibition in assay [1] was 47%; in assay [4] it was 100% (active). Further, the inhibition in assay [2] was 7%; in assay [3], -5%. Further, the result in assay [5], in assay [6], in assay [7] and in assay [8] was inactive.

Consider `CN(C)CCN(C)Cc1ccc(-c2ccc(NC(=O)c3cccc(C#N)c3)cc2)cc1`, for which the growth inhibition in assay [1] was 49%; in assay [4], 89% (active). In addition, the inhibition in assay [2] was 20%; in assay [3], 2%. Besides, the outcome in assay [5], in assay [6], in assay [7] and in assay [8] was inactive.

For `c1ccc2c(c1)CN(CC1CC1)CC1(CCN(Cc3c[nH]c4cnccc34)CC1)O2`, the growth inhibition was 14% in assay [1] and 101% (active) in assay [4]. The inhibition was 30% in assay [2] and -1% in assay [3]. Further, the outcome in assay [5], in assay [6], in assay [7] and in assay [8] was inactive.

As to `CCOc1cc(C(=O)NC2CC(C)(C)NC(C)(C)C2)ccc1-c1cc2cc(Cl)c(Cl)cc2[nH]1`, the results for the growth inhibition in assay [1] and in assay [4] were 46% and 101% (active), respectively. The results for the inhibition in assay [2] and in assay [3] were 37% and -1%, respectively. For the same molecule, the outcome in assay [5], in assay [6], in assay [7] and in assay [8] was inactive.

Consider `CCN(CC)CCN(Cc1ccc(-c2ccc(C(F)(F)F)cc2)cc1)C(=O)Cn1c(CCc2cccc(F)c2F)cc(=O)cc1-c1ccccc1`, for which the growth inhibition is 64% (active) in assay [1] and 94% (active) in assay [4]. Further, the inhibition in assay [2] was 33%; in assay [3] it was -2%. The result in assay [5], in assay [6], in assay [7] and in assay [8] was inactive.

For the molecule `COc1ccc2nccc([C@@H](O)CN3CCC(NC(=O)Cc4cc5ccccc5s4)CC3)c2c1`, the growth inhibition is 42% in assay [1] and 92% (active) in assay [4]. Further, the inhibition in assay [2] is 16%; in assay [3], 7%. Further, the result in assay [5], in assay [6], in assay [7] and in assay [8] was inactive.

With `CCCCCCP(=O)(COc1ccc(CCN(CC(O)COc2cccc3[nH]c(C(N)=O)cc23)CC(O)COc2cccc3[nH]c(C(N)=O)cc23)cc1)OCCCC` (stereo not given), the growth inhibition in assay [1] is 97% (active); in assay [4], 99% (active). The inhibition was -10% in assay [2] and 3% in assay [3]. The result in assay [5], in assay [6], in assay [7] and in assay [8] was inactive.

Turning to `COc1ccc2nc(-c3ccc(C(=O)NCCCN4CCN(c5cc(Cl)ccc5OC)CC4)cc3OC)[nH]c2c1`, the growth inhibition is 24% in assay [1] and 101% (active) in assay [4]. Moreover, the results for the inhibition in assay [2] and in assay [3] were -5% and 1%, respectively. The result in assay [5], in assay [6], in assay [7] and in assay [8] was inactive.

Regarding `Cc1ccc(Cc2c(N)nc3nc(N)nc(N)c3c2C)cc1`, the growth inhibition in assay [1] was 8%; in assay [4] it was 95% (active). In addition, the inhibition is 59% (active) in assay [2] and 4% in assay [3]. The result in assay [5], in assay [6], in assay [7] and in assay [8] was inactive.

Regarding `N#Cc1cccc(Nc2ncc3c(-c4cccc(NC(=O)Cc5cccc(Cl)c5)c4)c[nH]c3n2)c1`, the figures for the growth inhibition in assay [1] and in assay [4] were 95% (active) and 101% (active), respectively. Moreover, the inhibition in assay [2] is -1%; in assay [3], -2%. Moreover, the outcome in assay [5], in assay [6], in assay [7] and in assay [8] was inactive.

In the case of `CC(O)C1CCCCN1C(=O)c1ccc(-c2ccc(-c3nc4ccc(F)cc4[nH]3)cc2)cc1` (stereo not given), the growth inhibition in assay [1] was 99% (active); in assay [4], 101% (active). Also, the values for the inhibition in assay [2] and in assay [3] were 43% and -3%, respectively. In addition, the outcome in assay [5], in assay [6], in assay [7] and in assay [8] was inactive.

As for `CN1CCC(Oc2ccc(CN3CC[C@H](NC(=O)c4cc(F)cc(F)c4)C3)c3ccccc23)C1` (stereo not given in full), the growth inhibition is 23% in assay [1] and 98% (active) in assay [4]. Moreover, the inhibition in assay [2] was 26%; in assay [3], 5%. Also, the outcome in assay [5], in assay [6], in assay [7] and in assay [8] was inactive.

The record behind these values is PubChem BioAssay.
